Assay results as given in PubChem BioAssay (NCI).
The panel holds about 83,000 compounds, 20% with a hit somewhere; the sample as a whole holds those more often.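 Each cell line was grown in a 96-well plate and treated with one concentration of compound for 48 hours. Values below 10 were considered active.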 Unmarked numbers belong to inactive results. Calls of active or inactive are those of the source.

Key:
Assay in all cases: NCI-60 one-dose screen, 48 h (100 = growth as untreated, 0 = no growth, -100 = all killed)
Conditions in all cases: 10 µM
NCI-H23 lung = system: NCI-H23 lung
NCI-H226 lung = system: NCI-H226 lung
HOP-62 NSCLC = system: HOP-62 NSCLC
NCI-H522 lung = system: NCI-H522 lung
A549/ATCC NSCLC = system: A549/ATCC NSCLC
786-0 renal = system: 786-0 renal
COLO 205 colon = system: COLO 205 colon
DU-145 prostate = system: DU-145 prostate
NCI-H460 lung = system: NCI-H460 lung
NCI-H322M lung = system: NCI-H322M lung

Compound	growth (NCI-H23 lung)	growth (NCI-H226 lung)	growth (HOP-62 NSCLC)	growth (NCI-H522 lung)	growth (A549/ATCC NSCLC)	growth (786-0 renal)	growth (COLO 205 colon)	growth (DU-145 prostate)	growth (NCI-H460 lung)	growth (NCI-H322M lung)
COc1ccc(Nc2nc3ccc(NC(=O)NC4CCCCC4)cc3[nH]c2=O)cc1	94.1%	94.5%	83.9%	87.3%	89.5%	72.7%	112%	107%	–	–
COc1ccc2c(c1)sc1nc(-c3ccccc3)c(-c3cccnc3)n12	88.4%	103%	125%	-22.7% (active)	94.1%	96.9%	128%	107%	102%	–
ClCCOCCn1cnc2c(Cl)nc(Cl)nc21	55.1%	74.8%	88.6%	60.1%	–	87.6%	88.1%	-5.51% (active)	28.5%	–
Nc1nc(N=Nc2ccc(O)cc2)cc(=O)[nH]1	101%	114%	102%	112%	111%	105%	106%	116%	107%	–
O=C(Nc1cccc(-n2cc(-c3ccncc3)c(-c3ccc(O)c(Cl)c3)n2)c1)Nc1cccc(C(F)(F)F)c1	-5.75% (active)	57.5%	-3.45% (active)	-6.25% (active)	–	14.9%	22.7%	12.8%	–	-10.3% (active)
CCOC(=O)N1C/C(=C/c2ccc(F)cc2)C(=O)/C(=C/c2ccc(F)cc2)C1	12.2%	-18.7% (active)	-12.9% (active)	-52.4% (active)	22%	-58.7% (active)	2.88% (active)	-6.4% (active)	3.07% (active)	–
c1ccc([I+]c2ccccc2)cc1	55.6%	65.5%	53.3%	64.7%	48.7%	61%	55%	90%	86.5%	–
Cc1ncc(-c2ccoc2)c(NC2CCCCCC2)n1	97.9%	103%	102%	82.8%	101%	99.2%	106%	110%	–	80.7%
CCCC(F)C(=O)O (centres undefined)	105%	114%	113%	89.5%	92%	97.2%	108%	117%	–	–
CCN(CC)CCN1CC(=O)Nc2cc(Cl)ccc21	101%	95.1%	103%	92.7%	102%	115%	102%	120%	104%	–
CC(C)=CCc1cc(O)cc2c1OC(C=C(C)C)C1=C2C(=O)C2=C(C1=O)S(=O)(=O)CCN2 (centres undefined)	28.6%	59.8%	35%	7.19% (active)	70.1%	80%	43.4%	56.4%	31.4%	–
N#Cc1cc(-c2cc3ccccc3o2)oc1N	11.4%	17.4%	20%	-4.4% (active)	-5.69% (active)	11.7%	12.9%	–	9.76% (active)	–
CS(=O)(=O)Nc1ccc(Nc2c3ccccc3nc3cc(N)ccc23)cc1	20.5%	-13.9% (active)	11.9%	-11.5% (active)	–	2.37% (active)	51.9%	16.9%	1.01% (active)	–
Nc1c(C(=O)Nc2ccccc2)sc2nc3c(cc12)CCCC3	38%	52.8%	49.9%	29.7%	21.7%	57%	1.79% (active)	11.1%	10.9%	–
O=C1C(c2ccccc2)C2C=CC(C2)N1O (centres undefined)	105%	101%	105%	96.4%	112%	102%	104%	114%	111%	–
CCN(CC)CCSCCN(CC)CC	102%	101%	108%	84.1%	103%	102%	106%	109%	102%	–

Compound	growth (NCI-H23 lung)	growth (NCI-H226 lung)	growth (HOP-62 NSCLC)	growth (NCI-H522 lung)	growth (A549/ATCC NSCLC)	growth (786-0 renal)	growth (COLO 205 colon)	growth (DU-145 prostate)	growth (NCI-H460 lung)	growth (NCI-H322M lung)
O=C(CCCCCCC(=O)Nc1cccnc1)NO	57.9%	86.5%	39.5%	-12.8% (active)	66.2%	70.4%	113%	40.1%	39.9%	–
C/C(=N\Nc1nc2ccccc2s1)c1ccncn1	42.3%	41.9%	41.3%	4.38% (active)	50.6%	38.3%	7.12% (active)	28.3%	–	46.2%
COC(=O)C(C(C[N+](=O)[O-])c1ccccc1)=P(c1ccccc1)(c1ccccc1)c1ccccc1 (centres undefined)	92.4%	96.6%	96.1%	83.3%	101%	96.1%	106%	89.6%	101%	–
COc1ccc(/C=C/C(=O)Nc2ccc(-c3nc4ccc(F)cc4s3)cc2)cc1	86.3%	72.3%	109%	85.5%	94%	80.6%	110%	118%	99.1%	–
O=S(=O)(Nc1ccccn1)c1ccc(N=Nc2ccc(O)c3ncccc23)cc1	14.5%	21.3%	7.27% (active)	-21.6% (active)	–	21.4%	108%	27.6%	5.48% (active)	–
COc1cc(C(=O)N2CCN(c3ccccc3OC)CC2)c(N)cc1OCCCN1CCN(c2ccccc2OC)CC1	69.8%	84.6%	93.2%	79.4%	–	96%	85.9%	103%	108%	–
COc1ccc(C2=NN(C(=O)c3ccc(S(C)(=O)=O)cc3)C(c3ccc(OC)c(OC)c3)C2)c(OC)c1 (centres undefined)	104%	85.5%	74.4%	86.6%	91.7%	99.8%	111%	98%	107%	–
CCCCCCN1CCN(Cc2ccc(N(CC)CC)cc2)C(=O)C1=O	39.9%	64.2%	33.3%	-7.64% (active)	21.6%	51.3%	6.83% (active)	-7.77% (active)	10.5%	–
Nc1nc(-c2ccccc2Cl)cc(-c2ccc(Cl)cc2Cl)n1	75.4%	87.7%	76.2%	68.5%	–	90.2%	64.9%	91.4%	49.8%	–
O=C(Nc1cccc(Cl)c1)Nc1nccs1	94.7%	99.6%	94.6%	7.88% (active)	28.6%	95.6%	126%	114%	98.9%	–
COc1ccc(/C=C/C(=O)Nc2ccc(-c3nc4ccc(OC)cc4s3)cc2)cc1	94.7%	99.9%	101%	91.2%	103%	103%	121%	117%	106%	–
CNc1ccc(CSc2ccc(C)cc2)cc1	–	32.8%	90.4%	4.69% (active)	42.4%	31.6%	86.4%	90.8%	80.8%	88.9%
CN1CC[C@@H](c2c(O)cc(O)c3c(=O)cc(-c4ccccc4Cl)oc23)[C@@H](O)C1	–	11.8%	12.1%	-42.6% (active)	14.2%	13%	-51% (active)	1.56% (active)	5.19% (active)	4.68% (active)
Nc1c(C(=O)Nc2ccccc2)sc2nc3c(cc12)C(O)CCC3 (centres undefined)	–	74%	24.6%	7.09% (active)	29.3%	57.6%	-8.22% (active)	5.47% (active)	11.8%	46.1%
COc1ccc(OC)c(NC(=O)c2sc3nc4c(cc3c2N)C(=O)CCC4)c1	–	88.6%	94%	60.6%	–	95.4%	34.1%	113%	37.4%	75.9%
